Measured values reported in the supplement of paper PMC4466140.

B1: unnamed (peptide)
chain: KTITLEVESSDTIDN
B2: unnamed (peptide)
chain: TTAPALPSLPPPPLL

Target: AgAbp1
Experiment: SPOT peptide array binding signal intensity (averaged, normalized) (arbitrary units (background-subtracted, floor 0; scale differs between SH3 domains)); higher = stronger binding of the SH3 domain to the peptide
Outline: (§1)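 E. coli BL21(DE3) was used to express GST-fused SH3 domains from four yeast species, which were then purified on glutathione Sepharose. These were incubated at 10 μg/ml in TBS-based blocking buffer overnight at 4°C on cellulose membranes carrying synthetic 15-mer peptides, in which cysteines were replaced by serines. Binding signal is the replicate average of normalized, background-subtracted spot intensity, in arbitrary units that differ between domains.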

Row | Binder | SPOT peptide array binding signal intensity
1 | B1 | 0.5
2 | B2 | 0.5

Target: AgBbc1
Experiment: as above
Outline: as §1

Row | Binder | SPOT peptide array binding signal intensity
3 | B1 | ≤ 0
4 | B2 | ≤ 0

Target: AgBem1-D1
Experiment: as above
Outline: as §1

Row | Binder | SPOT peptide array binding signal intensity
5 | B1 | ≤ 0
6 | B2 | ≤ 0

Target: AgBzz1-D1
Experiment: as above
Outline: as §1

Row | Binder | SPOT peptide array binding signal intensity
7 | B1 | ≤ 0
8 | B2 | 22

Target: AgBzz1-D2
Experiment: as above
Outline: as §1

Row | Binder | SPOT peptide array binding signal intensity
9 | B1 | ≤ 0
10 | B2 | 25

Target: AgCyk3
Experiment: as above
Outline: as §1

Row | Binder | SPOT peptide array binding signal intensity
11 | B1 | ≤ 0
12 | B2 | ≤ 0

Target: AgFus1
Experiment: as above
Outline: as §1

Row | Binder | SPOT peptide array binding signal intensity
13 | B1 | ≤ 0
14 | B2 | ≤ 0

Target: AgHof1
Experiment: as above
Outline: as §1

Row | Binder | SPOT peptide array binding signal intensity
15 | B1 | ≤ 0
16 | B2 | 1690

Target: AgHse1
Experiment: as above
Outline: as §1

Row | Binder | SPOT peptide array binding signal intensity
17 | B1 | ≤ 0
18 | B2 | ≤ 0

Target: AgLsb1
Experiment: as above
Outline: as §1

Row | Binder | SPOT peptide array binding signal intensity
19 | B1 | ≤ 0
20 | B2 | ≤ 0

Target: AgLsb4
Experiment: as above
Outline: as §1

Row | Binder | SPOT peptide array binding signal intensity
21 | B1 | 3
22 | B2 | ≤ 0

Target: AgMyo5
Experiment: as above
Outline: as §1

Row | Binder | SPOT peptide array binding signal intensity
23 | B1 | ≤ 0
24 | B2 | 3050

Target: AgNbp2
Experiment: as above
Outline: as §1

Row | Binder | SPOT peptide array binding signal intensity
25 | B1 | ≤ 0
26 | B2 | ≤ 0

Target: AgRvs167
Experiment: as above
Outline: as §1

Row | Binder | SPOT peptide array binding signal intensity
27 | B1 | 1.5
28 | B2 | 0.667

Target: AgSho1
Experiment: as above
Outline: as §1

Row | Binder | SPOT peptide array binding signal intensity
29 | B1 | ≤ 0
30 | B2 | ≤ 0

Target: AgSla1-D1-D2
Experiment: as above
Outline: as §1

Row | Binder | SPOT peptide array binding signal intensity
31 | B1 | 2
32 | B2 | ≤ 0

Target: AgSla1-D3
Experiment: as above
Outline: as §1

Row | Binder | SPOT peptide array binding signal intensity
33 | B1 | ≤ 0
34 | B2 | 3

Target: CaAbp1-D1
Experiment: as above
Outline: as §1

Row | Binder | SPOT peptide array binding signal intensity
35 | B1 | ≤ 0
36 | B2 | 5

Target: CaAbp1-D2
Experiment: as above
Outline: as §1

Row | Binder | SPOT peptide array binding signal intensity
37 | B1 | ≤ 0
38 | B2 | 21

Target: CaBbc1
Experiment: as above
Outline: as §1

Row | Binder | SPOT peptide array binding signal intensity
39 | B1 | ≤ 0
40 | B2 | 3

Target: CaBem1-D1
Experiment: as above
Outline: as §1

Row | Binder | SPOT peptide array binding signal intensity
41 | B1 | ≤ 0
42 | B2 | ≤ 0

Target: CaBzz1-D1
Experiment: as above
Outline: as §1

Row | Binder | SPOT peptide array binding signal intensity
43 | B1 | ≤ 0
44 | B2 | 3.5

Target: CaBzz1-D2
Experiment: as above
Outline: as §1

Row | Binder | SPOT peptide array binding signal intensity
45 | B1 | ≤ 0
46 | B2 | ≤ 0

Target: CaCyk3
Experiment: as above
Outline: as §1

Row | Binder | SPOT peptide array binding signal intensity
47 | B1 | ≤ 0
48 | B2 | ≤ 0

Target: CaFus1
Experiment: as above
Outline: as §1

Row | Binder | SPOT peptide array binding signal intensity
49 | B1 | ≤ 0
50 | B2 | ≤ 0

Target: CaHof1
Experiment: as above
Outline: as §1

Row | Binder | SPOT peptide array binding signal intensity
51 | B1 | ≤ 0
52 | B2 | 873

Target: CaHse1
Experiment: as above
Outline: as §1

Row | Binder | SPOT peptide array binding signal intensity
53 | B1 | ≤ 0
54 | B2 | 5.75

Target: CaLsb1
Experiment: as above
Outline: as §1

Row | Binder | SPOT peptide array binding signal intensity
55 | B1 | 0.5
56 | B2 | 0.5

Target: CaLsb4
Experiment: as above
Outline: as §1

Row | Binder | SPOT peptide array binding signal intensity
57 | B1 | ≤ 0
58 | B2 | ≤ 0

Target: CaMyo5
Experiment: as above
Outline: as §1

Row | Binder | SPOT peptide array binding signal intensity
59 | B1 | ≤ 0
60 | B2 | 1950

Target: CaNbp2
Experiment: as above
Outline: as §1

Row | Binder | SPOT peptide array binding signal intensity
61 | B1 | ≤ 0
62 | B2 | ≤ 0

Target: CaRvs167
Experiment: as above
Outline: as §1

Row | Binder | SPOT peptide array binding signal intensity
63 | B1 | ≤ 0
64 | B2 | 1

Target: CaRvs167-3
Experiment: as above
Outline: as §1

Row | Binder | SPOT peptide array binding signal intensity
65 | B1 | 2.5
66 | B2 | 1

Target: CaSho1
Experiment: as above
Outline: as §1

Row | Binder | SPOT peptide array binding signal intensity
67 | B1 | ≤ 0
68 | B2 | ≤ 0

Target: CaSla1-D1-D2
Experiment: as above
Outline: as §1

Row | Binder | SPOT peptide array binding signal intensity
69 | B1 | ≤ 0
70 | B2 | ≤ 0

Target: CaSla1-D3
Experiment: as above
Outline: as §1

Row | Binder | SPOT peptide array binding signal intensity
71 | B1 | ≤ 0
72 | B2 | 0.25

Target: ScAbp1
Experiment: as above
Outline: as §1

Row | Binder | SPOT peptide array binding signal intensity
73 | B1 | 1
74 | B2 | 1

Target: ScBbc1
Experiment: as above
Outline: as §1

Row | Binder | SPOT peptide array binding signal intensity
75 | B1 | ≤ 0
76 | B2 | 1

Target: ScBem1-D1
Experiment: as above
Outline: as §1

Row | Binder | SPOT peptide array binding signal intensity
77 | B1 | ≤ 0
78 | B2 | 2

Target: ScBzz1-D1
Experiment: as above
Outline: as §1

Row | Binder | SPOT peptide array binding signal intensity
79 | B1 | 8
80 | B2 | 190

Target: ScBzz1-D2
Experiment: as above
Outline: as §1

Row | Binder | SPOT peptide array binding signal intensity
81 | B1 | ≤ 0
82 | B2 | ≤ 0

Target: ScCyk3
Experiment: as above
Outline: as §1

Row | Binder | SPOT peptide array binding signal intensity
83 | B1 | ≤ 0
84 | B2 | ≤ 0

Target: ScFus1
Experiment: as above
Outline: as §1

Row | Binder | SPOT peptide array binding signal intensity
85 | B1 | 15
86 | B2 | ≤ 0

Target: ScHof1
Experiment: as above
Outline: as §1

Row | Binder | SPOT peptide array binding signal intensity
87 | B1 | 1
88 | B2 | 2250

Target: ScHse1
Experiment: as above
Outline: as §1

Row | Binder | SPOT peptide array binding signal intensity
89 | B1 | ≤ 0
90 | B2 | ≤ 0

Target: ScLsb1
Experiment: as above
Outline: as §1

Row | Binder | SPOT peptide array binding signal intensity
91 | B1 | ≤ 0
92 | B2 | ≤ 0

Target: ScLsb2
Experiment: as above
Outline: as §1

Row | Binder | SPOT peptide array binding signal intensity
93 | B1 | ≤ 0
94 | B2 | ≤ 0

Target: ScLsb3
Experiment: as above
Outline: as §1

Row | Binder | SPOT peptide array binding signal intensity
95 | B1 | ≤ 0
96 | B2 | ≤ 0

Target: ScLsb4
Experiment: as above
Outline: as §1

Row | Binder | SPOT peptide array binding signal intensity
97 | B1 | ≤ 0
98 | B2 | ≤ 0

Target: ScMyo3
Experiment: as above
Outline: as §1

Row | Binder | SPOT peptide array binding signal intensity
99 | B1 | ≤ 0
100 | B2 | 2800

Target: ScMyo5
Experiment: as above
Outline: as §1

Row | Binder | SPOT peptide array binding signal intensity
101 | B1 | ≤ 0
102 | B2 | 2300

Target: ScNbp2
Experiment: as above
Outline: as §1

Row | Binder | SPOT peptide array binding signal intensity
103 | B1 | ≤ 0
104 | B2 | ≤ 0

Target: ScPex13
Experiment: as above
Outline: as §1

Row | Binder | SPOT peptide array binding signal intensity
105 | B1 | ≤ 0
106 | B2 | 214

Target: ScRvs167
Experiment: as above
Outline: as §1

Row | Binder | SPOT peptide array binding signal intensity
107 | B1 | ≤ 0
108 | B2 | ≤ 0

Target: ScSho1
Experiment: as above
Outline: as §1

Row | Binder | SPOT peptide array binding signal intensity
109 | B1 | ≤ 0
110 | B2 | 42

Target: ScSla1-D1-D2
Experiment: as above
Outline: as §1

Row | Binder | SPOT peptide array binding signal intensity
111 | B1 | ≤ 0
112 | B2 | ≤ 0

Target: ScSla1-D3
Experiment: as above
Outline: as §1

Row | Binder | SPOT peptide array binding signal intensity
113 | B1 | 10.2
114 | B2 | 1.5

Target: SpAbp1-D1
Experiment: as above
Outline: as §1

Row | Binder | SPOT peptide array binding signal intensity
115 | B1 | ≤ 0
116 | B2 | ≤ 0

Target: SpBbc1
Experiment: as above
Outline: as §1

Row | Binder | SPOT peptide array binding signal intensity
117 | B1 | 1
118 | B2 | 7.5

Target: SpBzz1-D1
Experiment: as above
Outline: as §1

Row | Binder | SPOT peptide array binding signal intensity
119 | B1 | ≤ 0
120 | B2 | 124

Target: SpBzz1-D2
Experiment: as above
Outline: as §1

Row | Binder | SPOT peptide array binding signal intensity
121 | B1 | ≤ 0

Target: SpCyk3
Experiment: as above
Outline: as §1

Row | Binder | SPOT peptide array binding signal intensity
122 | B1 | ≤ 0

Target: SpHof1
Experiment: as above
Outline: as §1

Row | Binder | SPOT peptide array binding signal intensity
123 | B1 | ≤ 0

Target: SpHof1-2
Experiment: as above
Outline: as §1

Row | Binder | SPOT peptide array binding signal intensity
124 | B1 | ≤ 0

Target: SpHof1-3
Experiment: as above
Outline: as §1

Row | Binder | SPOT peptide array binding signal intensity
125 | B1 | ≤ 0

Target: SpHse1
Experiment: as above
Outline: as §1

Row | Binder | SPOT peptide array binding signal intensity
126 | B1 | ≤ 0

Target: SpLsb1
Experiment: as above
Outline: as §1

Row | Binder | SPOT peptide array binding signal intensity
127 | B1 | ≤ 0

Target: SpLsb4
Experiment: as above
Outline: as §1

Row | Binder | SPOT peptide array binding signal intensity
128 | B1 | ≤ 0

Target: SpMyo1
Experiment: as above
Outline: as §1

Row | Binder | SPOT peptide array binding signal intensity
129 | B1 | ≤ 0

Target: SpNbp2
Experiment: as above
Outline: as §1

Row | Binder | SPOT peptide array binding signal intensity
130 | B1 | ≤ 0

Target: SpPex13
Experiment: as above
Outline: as §1

Row | Binder | SPOT peptide array binding signal intensity
131 | B1 | ≤ 0

Target: SpRvs167
Experiment: as above
Outline: as §1

Row | Binder | SPOT peptide array binding signal intensity
132 | B1 | ≤ 0

Target: SpSla1-D1-D2
Experiment: as above
Outline: as §1

Row | Binder | SPOT peptide array binding signal intensity
133 | B1 | ≤ 0

Target: SpSla1-D3
Experiment: as above
Outline: as §1

Row | Binder | SPOT peptide array binding signal intensity
134 | B1 | ≤ 0
